Screens (PubChem BioAssay)
ClpP mod: qHTS Assay for Activators of ClpP; Potency, µM (titrated, usually from 57.5 µM), for inactives: at the top dose activity change, negative = active; purified B. subtilis ClpP, FRET peptide cleavage, 20 min; 340,000 compounds, 1.9% hits; ATP-dependent Clp protease proteolytic subunit (Bacillus subtilis (strain 168)), P80244; active = well fitted falling curve with a large enough effect; inconclusive = small, poorly fitted or top-dose-only effect; inactive = no such curve, though single readings can be large or run the other way; also: potency is read from the fitted curve at half-maximal effect; the source files actives as falling curves though it sought activators and does not explain the sign; nearly all actives have a fitted effect of over 65% in size
Target sequence (P80244 whole entry, looked up): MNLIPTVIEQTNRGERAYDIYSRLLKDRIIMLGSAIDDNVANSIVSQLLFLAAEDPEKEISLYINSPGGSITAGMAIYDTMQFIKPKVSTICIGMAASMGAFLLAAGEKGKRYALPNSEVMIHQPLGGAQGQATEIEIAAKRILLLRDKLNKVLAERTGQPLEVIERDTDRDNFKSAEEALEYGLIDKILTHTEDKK
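Purified B. subtilis ClpP, 10 microg/mL final in Tris/HCl pH8 with KCl, BSA, glycerol and Tween-20, cleaved an Abz/nitrotyrosine-quenched decapeptide. Fluorescence (ex 320, em 430) was read at 0 and 20 min at room temperature. Delta was normalized to 5.8 microM ADEP and DMSO/no-enzyme controls.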
DT40 TDP1 no CPT: qHTS for Inhibitors of human tyrosyl-DNA phosphodiesterase 1 (TDP1): qHTS in cells in absence of CPT. DT40 Tdp1-/- hTDP1 cells, no CPT, ATP luminescence, 48 h. Potency, µM (doses to about 46.2 µM), without a hit: at the highest dose activity change, negative = growth inhibition, actives largely listed as inhibitors. 420,000 compounds, 15% hits; also: potency is read from the fitted curve at half-maximal effect; % is scaled to controls: 0 for no effect and ±100 for the full control effect; nearly all actives have a fitted effect of over 55% in size
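A cellular qHTS used chicken DT40 cells lacking endogenous Tdp1 but carrying stably transfected human TDP1. Compounds were applied without camptothecin, and cell growth kinetics were judged by ATP-dependent luminescence after ≥48 hr.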
TDP1 cell CPT: qHTS for Inhibitors of human tyrosyl-DNA phosphodiesterase 1 (TDP1): qHTS in cells in presence of CPT. Potency, µM (series often up to 46.2 µM), for the others: at the highest dose activity change, negative = growth inhibition, usual class: inhibitors. chicken DT40 Tdp1-/-;hTDP1 cells + 20 nM CPT, ATP luminescence, 48 h. 420,000 compounds, 12% hits; also: potency is read from the fitted curve at half-maximal effect; % is scaled to controls: 0 for no effect and ±100 for the full control effect; nearly all actives have a fitted effect of over 55% in size
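Cell growth measured by CellTiter-Glo luminescence after a minimum 48 h, 37 C compound exposure with 20 nM CPT in Tdp1-knockout DT40 cells stably expressing hTDP1, seeded 400/well; qHTS titration format.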
DRD3 agonist: qHTS of D3 Dopamine Receptor Agonist: qHTS; D(3) dopamine receptor (Homo sapiens), P35462; max activation, %; 410,000 compounds, 0.58% hits; D3R DiscoveRx beta-arrestin cells, luminescence, 90 min; in the data active = max activation above about 30%; also: 0% is about no effect
Target sequence (P35462 whole entry, looked up): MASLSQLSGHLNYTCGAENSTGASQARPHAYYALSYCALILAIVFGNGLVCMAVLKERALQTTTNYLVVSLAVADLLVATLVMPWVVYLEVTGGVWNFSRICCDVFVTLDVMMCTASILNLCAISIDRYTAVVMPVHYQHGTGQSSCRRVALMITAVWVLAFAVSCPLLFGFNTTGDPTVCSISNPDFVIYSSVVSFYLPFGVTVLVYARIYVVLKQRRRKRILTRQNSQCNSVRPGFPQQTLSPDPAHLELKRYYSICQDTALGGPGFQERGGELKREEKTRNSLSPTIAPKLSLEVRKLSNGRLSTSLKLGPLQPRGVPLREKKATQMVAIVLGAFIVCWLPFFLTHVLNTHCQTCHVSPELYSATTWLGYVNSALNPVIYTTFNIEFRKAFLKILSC
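Cells at 1500/well, incubated overnight, then treated with pinned compounds (dopamine as control) for 90 min at 37 degrees C. DiscoveRx reagent added for 30 - 60 minutes at room temperature; luminescence read.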
IL1B secr inh: qHTS for Inhibitors of Inflammasome Signaling: IL-1-beta AlphaLISA Primary Screen; THP-1 LPS/ATP IL-1B secretion, AlphaLISA, 16 h; stronger effect = lower value; activity change, % at 57.5 µM; 360,000 compounds, 4.7% hits; in the data active = activity change below about -50%; inconclusive = mostly about -30% to -49%; also: % is scaled to controls: 0 for no effect and ±100 for the full control effect
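Secreted IL-1B measured by AlphaLISA bead assay after 16 h compound exposure of THP-1 cells; compounds (final up to 57.5 uM) added 1 h before LPS (250 ng/mL) and ATP (1.25 mM) stimulation; lower signal means less secretion.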
DRD3 antagonist: qHTS of D3 Dopamine Receptor Antagonist: qHTS; D(3) dopamine receptor (Homo sapiens), P35462; D3R cells, DiscoveRx beta-arrestin luminescence, antagonist mode; stronger effect = lower value; max response, negative = inhibition, %; 360,000 compounds, 2.5% hits; in the data active = max response below about -50%; inconclusive = no clear call, values can overlap the other calls; also: % is scaled to controls: 0 for no effect and ±100 for the full control effect
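Cells plated overnight at 1500 cells/well, then exposed to library compounds with dopamine controls for 90 minutes at 37 degrees C. DiscoveRx reagent added for 30–60 minutes at room temperature; luminescence read, quantitative HTS format.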
The depositor's hits bear a star; ? = inconclusive; nt = no result shown; [ ] = dose if it differs, or a comment. Only some compounds are listed: those with a hit (about 21% of all), similar ones and a draw of the others. Unless noted, calls follow the shape of the dose curve; as a rule, active = well fitted inhibition curve with a large enough effect; inconclusive = small, poorly fitted or top-dose-only effect; inactive = flat fitted curve, though single readings scatter.

SMILES	ClpP mod	DT40 TDP1 no CPT	TDP1 cell CPT	DRD3 agonist	IL1B secr inh	DRD3 antagonist
Nc1ccc(CNC(=O)c2cc3cc(Cl)ccc3nc2N)cc1	-19%	?	?	1	15	9
Cc1ccc(NC(=S)N(Cc2cccs2)Cc2cc3cc(C)cc(C)c3[nH]c2=O)cc1	-4%	?	?	4	-6	1
Cc1[nH]c2ccccc2c1/C=C/C(=O)c1ccncc1	-15%	-21%	-9%	1	-12	-6
Cn1cc(-c2nc3cnc(N4CCOCC4)nc3n(CCC#N)c2=O)c2ccccc21	nt	23%	-1%	nt	nt	nt
CCc1ccc(NC(=O)Cn2c(=O)n(-c3cccc(OC)c3)c(=O)c3c(C)c(C(=O)N(C)C)sc32)cc1	0%	-7%	1%	8	nt	nt
COc1ccc(CNc2nc(-c3ccco3)nn2C(=O)CC(C)C)cc1	5%	-13%	-23%	2	nt	nt
CCN(C(=O)Cn1nc(Cc2ccncc2)c2ccccc2c1=O)c1cccc(Cl)c1	-1%	21µM*	?	9	nt	nt
O=C(O)CCCCCCCCc1cn(CC2CCCCC2)nn1	-2%	7%	3%	-2	41	-10
CCC(=O)N1CCc2cc(Br)cc(S(=O)(=O)CCC(=O)N3CCN(c4cc(C)ccc4C)CC3)c21	0%	4%	17%	8	nt	nt
COc1ccc(NC(=O)c2c(NC(=O)CNCC(C)C)sc3c2CCC3)c(OC)c1	nt	6.5µM*	4.1µM*	-12	0	5
O=C(CCS(=O)(=O)c1ccccc1)N(CCCN1CCOCC1)c1nc2c(F)cccc2s1	-1%	2.9µM*	2.3µM*	-33	-107*	-16
N#Cc1cc2c(nc1SCc1ccncc1)CCC2	-6%	?	18µM*	-6	?	-13
O=c1[nH][nH]cc1C=Nc1cc(Cl)ccc1O	1%	?	21µM*	4	-1	0
CCOC(=O)c1sc(C)c2c(=O)n(Cc3ccc(Cl)cc3)c(C)nc12	-53%	16µM*	23µM*	7	0	?
O=C1N[C@@H](Cc2ccccc2)COC(=O)[C@H](Cc2ccc(F)cc2)C/C=C\C[C@@H]1CC(=O)N(CCO)Cc1ccccc1	2%	?	?	-25	?	-65*
CCc1ccccc1NC(=O)CN(c1ccccc1OC)S(=O)(=O)c1ccc(C)cc1	-3%	18µM*	?	1	nt	nt
Cc1cc(Cl)cc(C)c1OCCn1ccnc1	nt	5.2µM*	5.2µM*	3	160	16
O=C(NCC1CC1)C1Cc2c(-c3ccc4c(c3)OCO4)ccnc2O1 (centres undefined)	4%	18µM*	?	3	0	-5
Cc1cc2ccccc2n1CCNC(=O)c1ccccc1	-23%	?	?	-3	-11	0
CCOc1cc(/C=C2/C(=O)ON=C2C)ccc1OCc1ccccc1F	6%	?	?	1	-100*	-17
O=C(Nc1ccccc1)Nc1nc(-c2ccc(F)c(F)c2)cs1	-2%	2.9µM*	5.8µM*	17	15	2
Cc1ccccc1N(C(=O)Cc1c[nH]c2ccccc12)C(C(=O)NC1CCCCC1)c1ccco1 (centres undefined)	-3%	9.2µM*	21µM*	-10	-4	?
C[C@H](CO)N1C[C@H](C)[C@@H](CN(C)C(=O)Nc2ccc(C(F)(F)F)cc2)Oc2c(NC(=O)Nc3ccc(C(F)(F)F)cc3)cccc2C1=O	4%	7.3µM*	9.2µM*	-13	-7	14
C[C@@H]1CCCCO[C@H](CN(C)C(=O)c2ccccc2)[C@@H](C)CN([C@H](C)CO)C(=O)c2cc(NC(=O)NC3CCCCC3)ccc2O1	-6%	?	?	7	21	26
COc1cc(=O)n2c(c1C(=O)N(C)Cc1nonc1C)CCN(C(=O)c1cccc(C)c1C)CC2	nt	-7%	5%	nt	nt	nt
SMILES	ClpP mod	DT40 TDP1 no CPT	TDP1 cell CPT	DRD3 agonist	IL1B secr inh	DRD3 antagonist
Cc1cccc(N(C)S(=O)(=O)c2ccc(-c3cc(C)no3)s2)c1	0%	0.65µM*	0.82µM*	-14	77	-12
COc1ccc(C2CCCN2C(=S)Nc2ccc(C)cc2Cl)cc1OC (centres undefined)	nt	16µM*	?	17	-20	2
CCOc1ccc2[nH]c(=O)c(CN(CCN3CCOCC3)Cc3nnnn3C(C)(C)CC)cc2c1	?	-1%	?	-4	-5	-20
O=C(/C=C/c1ccc(Cl)cc1Cl)n1cccn1	-1%	?	?	0	-61*	-59*
O=C(Nc1ccc2c(c1)OCCO2)C1CCCN1C(=O)Nc1ccc(F)cc1 (centres undefined)	1%	14%	-10%	8	11	12
CCC1CCCCN1CCCNC(=O)CSc1nc2nc(C)c(Cc3ccccc3)c(C)n2n1 (centres undefined)	nt	-14%	0%	-6	-67*	-1
Cc1c(OCC(F)(F)F)ccnc1CSc1nc2ccccc2[nH]1	-1%	23µM*	?	3	?	8
CCOC(=O)N1CCN(CC(=O)Nc2ccc(Oc3ccccc3)cc2)CC1	28µM*	?	?	6	-64*	4
CCOc1ccc(NCc2nc3ccccc3n2CCOc2ccccc2)cc1	-10%	?	?	-6	-96*	-1
CCOCCCNc1nc2c(S(=O)(=O)c3ccc(CC)cc3)nnn2c2ccc(Cl)cc12	4%	?	?	5	nt	nt
CCS(=O)(=O)N1Cc2cc(C(=O)N(C)C)nc(-c3cccc(-c4ccc(F)cc4)c3)c2[C@@H]1CCO	1%	-25%	1%	-2	0	-2
CCOC(=O)c1noc2nc(C)n(CC(=O)Nc3ccc(OC)c(Cl)c3)c(=O)c12	1%	nt	nt	-10	nt	nt
CC(=O)Nc1ccc(Nc2ccccc2)cc1	-1%	1%	?	0	1	-5
